Source: the supplement of paper PMC12282887
± gives the standard deviation of the averaged measurements.

Key:
Assay in all cases: promoter activity interaction Z-score (Lux/OD deviation from empty-vector control); higher = stronger promoter induction by the compound
[1] = system: E. coli BW25113 acrABp lux reporter
Procedure, shortened: (§1)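 E. coli BW25113 luxCDABE reporter strains grew at 37°C in 40 µl LB Lennox in 384-well plates, with OD600 and luminescence read every 30 min for 12 h. After integration over 0–8 h for wild type or 1–9 h for deletion strains, wells under 10% of the median growth value were removed. Each score is the Z-transformed residual of growth-normalised luminescence fitted against a control.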

[2] = system: E. coli BW25113 micFp lux reporter
Procedure, shortened: as §1

[3] = system: E. coli BW25113 ompFp lux reporter
Procedure, shortened: as §1

[4] = system: E. coli BW25113 robp lux reporter
Procedure, shortened: as §1

[5] = system: E. coli BW25113 soxSp lux reporter
Procedure, shortened: as §1

[6] = system: E. coli BW25113 tolCp lux reporter
Procedure, shortened: as §1

[7] = 0.062 µg/ml, genetic background: wild type
[8] = 0.062 µg/ml, genetic background: ΔmarA
[9] = 0.062 µg/ml, genetic background: Δrob
[10] = 0.062 µg/ml, genetic background: ΔsoxS
[11] = 0.12 µg/ml, genetic background: wild type
[12] = 0.12 µg/ml, genetic background: ΔmarA
[13] = 0.12 µg/ml, genetic background: Δrob
[14] = 0.12 µg/ml, genetic background: ΔsoxS
[15] = 0.25 µg/ml, genetic background: wild type
[16] = 0.25 µg/ml, genetic background: ΔmarA
[17] = 0.25 µg/ml, genetic background: Δrob
[18] = 0.25 µg/ml, genetic background: ΔsoxS
[19] = 0.49 µg/ml, genetic background: wild type
[20] = 0.49 µg/ml, genetic background: ΔmarA
[21] = 0.49 µg/ml, genetic background: Δrob
[22] = 0.49 µg/ml, genetic background: ΔsoxS

CN(C)c1ccc(O)c2c1C[C@H]1C[C@H]3[C@H](N(C)C)C(O)=C(C(N)=O)C(=O)[C@@]3(O)C(O)=C1C2=O [Minocycline] was tested, and the “promoter activity interaction Z-score” value [1, 7] was -0.0516 ± 0.1, the “promoter activity interaction Z-score” value [1, 8] was 0.0987 ± 0.99 and the “promoter activity interaction Z-score” value [1, 9] was 0.189 ± 0.07. For the same compound, the “promoter activity interaction Z-score” value [1, 10] was -0.577 ± 0.76, the “promoter activity interaction Z-score” value [1, 11] was 0.0573 ± 0.042 and the “promoter activity interaction Z-score” value [1, 12] was 0.356 ± 1.1. The “promoter activity interaction Z-score” value [1, 13] was 0.339 ± 0.34, the “promoter activity interaction Z-score” value [1, 14] was 0.263 ± 0.16 and the “promoter activity interaction Z-score” value [1, 15] was 0.223 ± 0.18. For the same compound, the “promoter activity interaction Z-score” value [1, 16] was 0.273 ± 0.88, the “promoter activity interaction Z-score” value [1, 17] was 0.387 ± 0.58 and the “promoter activity interaction Z-score” value [1, 18] was 0.196 ± 0.47. The “promoter activity interaction Z-score” value [1, 19] was 2.47 ± 0.56, the “promoter activity interaction Z-score” value [1, 20] was 0.55 ± 0.59 and the “promoter activity interaction Z-score” value [1, 21] was 2.62 ± 0.41. For the same compound, the “promoter activity interaction Z-score” value [1, 22] was 2.95 ± 1.3, the “promoter activity interaction Z-score” value [2, 7] was 0.172 ± 0.028 and the “promoter activity interaction Z-score” value [2, 8] was -0.151 ± 0.19. The “promoter activity interaction Z-score” value [2, 9] was 0.0108 ± 0.022, the “promoter activity interaction Z-score” value [2, 10] was -0.429 ± 0.019 and the “promoter activity interaction Z-score” value [2, 11] was 0.33 ± 0.72. The “promoter activity interaction Z-score” value [2, 12] was -0.0481 ± 0.0079, the “promoter activity interaction Z-score” value [2, 13] was -0.075 ± 0.12 and the “promoter activity interaction Z-score” value [2, 14] was 0.127 ± 0.026. For the same compound, the “promoter activity interaction Z-score” value [2, 15] was 0.933 ± 0.82, the “promoter activity interaction Z-score” value [2, 16] was -0.106 ± 0.069 and the “promoter activity interaction Z-score” value [2, 17] was 0.138 ± 0.07. The “promoter activity interaction Z-score” value [2, 18] was -0.0781 ± 0.17, the “promoter activity interaction Z-score” value [2, 19] was 1.77 ± 1.9 and the “promoter activity interaction Z-score” value [2, 20] was 0.182 ± 0.15. For the same compound, the “promoter activity interaction Z-score” value [2, 21] was 0.0732 ± 0.00089, the “promoter activity interaction Z-score” value [2, 22] was 0.743 ± 0.81 and the “promoter activity interaction Z-score” value [3, 7] was 0.0637 ± 0.43. For the same compound, the “promoter activity interaction Z-score” value [3, 8] was -0.699 ± 0.25, the “promoter activity interaction Z-score” value [3, 9] was 0.129 ± 0.49 and the “promoter activity interaction Z-score” value [3, 10] was -0.457 ± 0.12. For the same compound, the “promoter activity interaction Z-score” value [3, 11] was 0.41 ± 0.83, the “promoter activity interaction Z-score” value [3, 12] was 0.0821 ± 0.38 and the “promoter activity interaction Z-score” value [3, 13] was 0.365 ± 0.77. For the same compound, the “promoter activity interaction Z-score” value [3, 14] was 0.49 ± 0.25, the “promoter activity interaction Z-score” value [3, 15] was 0.511 ± 0.43 and the “promoter activity interaction Z-score” value [3, 16] was -0.386 ± 0.46. For the same compound, the “promoter activity interaction Z-score” value [3, 17] was 0.978 ± 0.71, the “promoter activity interaction Z-score” value [3, 18] was 0.461 ± 0.59 and the “promoter activity interaction Z-score” value [3, 19] was 1.65 ± 0.69. The “promoter activity interaction Z-score” value [3, 20] was 1.7 ± 0.75, the “promoter activity interaction Z-score” value [3, 21] was 1.71 ± 1.5 and the “promoter activity interaction Z-score” value [3, 22] was 2.93 ± 0.19. The “promoter activity interaction Z-score” value [4, 7] was -0.379 ± 0.35, the “promoter activity interaction Z-score” value [4, 8] was -0.0848 ± 0.76 and the “promoter activity interaction Z-score” value [4, 9] was 0.746 ± 0.51. For the same compound, the “promoter activity interaction Z-score” value [4, 10] was -0.6221 ± 0.0048, the “promoter activity interaction Z-score” value [4, 11] was 0.195 ± 0.02 and the “promoter activity interaction Z-score” value [4, 12] was 0.369 ± 0.11. For the same compound, the “promoter activity interaction Z-score” value [4, 13] was 0.83 ± 0.12, the “promoter activity interaction Z-score” value [4, 14] was 0.357 ± 0.091 and the “promoter activity interaction Z-score” value [4, 15] was 0.736 ± 1.1. The “promoter activity interaction Z-score” value [4, 16] was 0.349 ± 0.033, the “promoter activity interaction Z-score” value [4, 17] was 1.12 ± 0.15 and the “promoter activity interaction Z-score” value [4, 18] was -0.142 ± 0.44. The “promoter activity interaction Z-score” value [4, 19] was 0.715 ± 0.67, the “promoter activity interaction Z-score” value [4, 20] was 0.586 ± 0.056 and the “promoter activity interaction Z-score” value [4, 21] was 0.685 ± 1.6. The “promoter activity interaction Z-score” value [4, 22] was 0.64 ± 1.7, the “promoter activity interaction Z-score” value [5, 7] was 0.269 ± 0.16 and the “promoter activity interaction Z-score” value [5, 8] was -0.245 ± 0.04. The “promoter activity interaction Z-score” value [5, 9] was 0.0739 ± 0.0036, the “promoter activity interaction Z-score” value [5, 10] was -0.185 ± 0.069 and the “promoter activity interaction Z-score” value [5, 11] was 0.291 ± 0.56. For the same compound, the “promoter activity interaction Z-score” value [5, 12] was 0.0029 ± 0.014, the “promoter activity interaction Z-score” value [5, 13] was -0.102 ± 0.055 and the “promoter activity interaction Z-score” value [5, 14] was 0.203 ± 0.098. The “promoter activity interaction Z-score” value [5, 15] was 0.499 ± 0.44, the “promoter activity interaction Z-score” value [5, 16] was -0.0485 ± 0.1 and the “promoter activity interaction Z-score” value [5, 17] was 0.0791 ± 0.26. The “promoter activity interaction Z-score” value [5, 18] was -0.114 ± 0.015, the “promoter activity interaction Z-score” value [5, 19] was 0.538 ± 0.72 and the “promoter activity interaction Z-score” value [5, 20] was 0.583 ± 0.97. The “promoter activity interaction Z-score” value [5, 21] was 0.542 ± 0.91, the “promoter activity interaction Z-score” value [5, 22] was 0.336 ± 0.25 and the “promoter activity interaction Z-score” value [6, 7] was -0.706 ± 0.049. For the same compound, the “promoter activity interaction Z-score” value [6, 8] was -0.479 ± 0.52, the “promoter activity interaction Z-score” value [6, 9] was -0.423 ± 0.84 and the “promoter activity interaction Z-score” value [6, 10] was -0.991 ± 0.75. For the same compound, the “promoter activity interaction Z-score” value [6, 11] was 0.000824 ± 0.27, the “promoter activity interaction Z-score” value [6, 12] was -0.0931 ± 0.19 and the “promoter activity interaction Z-score” value [6, 13] was -0.00328 ± 1.2. The “promoter activity interaction Z-score” value [6, 14] was 0.557 ± 0.39, the “promoter activity interaction Z-score” value [6, 15] was -0.22 ± 0.98 and the “promoter activity interaction Z-score” value [6, 16] was -0.201 ± 0.28. The “promoter activity interaction Z-score” value [6, 17] was 0.646 ± 0.087, the “promoter activity interaction Z-score” value [6, 18] was -0.226 ± 0.84 and the “promoter activity interaction Z-score” value [6, 19] was -0.114 ± 0.25. The “promoter activity interaction Z-score” value [6, 20] was 0.0123 ± 0.63, the “promoter activity interaction Z-score” value [6, 21] was 0.966 ± 0.27 and the “promoter activity interaction Z-score” value [6, 22] was 0.526 ± 0.79.
